Test results published in PubChem BioAssay (NCI).
The panel holds about 83,000 compounds, 20% with a hit somewhere; the sample as a whole holds those more often.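 Note: values are percent growth. 100 is the growth of untreated cells, values between 100 and 0 indicate rising inhibition; between -100 and 0 indicates cell death.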 A number with no mark means an inactive call. The source made the active and inactive calls. The calls were made as follows: active = growth percent below 10; inactive = the rest.

Assays:
Experiment in all cases: NCI-60 one-dose screen, 48 h (100 = growth as untreated, 0 = no growth, -100 = all killed)
Conditions in all cases: 10 µM unless noted
DU-145 prostate = tested on: DU-145 prostate
K-562 leukemia = tested on: K-562 leukemia
MALME-3M melanoma = tested on: MALME-3M melanoma
MDA-MB-231 breast = tested on: MDA-MB-231 breast
RXF 393 renal = tested on: RXF 393 renal
SF-268 CNS = tested on: SF-268 CNS
SF-295 CNS = tested on: SF-295 CNS
SF-539 CNS = tested on: SF-539 CNS
UACC-257 melanoma = tested on: UACC-257 melanoma
M14 melanoma = tested on: M14 melanoma

SMILES	growth (DU-145 prostate)	growth (K-562 leukemia)	growth (MALME-3M melanoma)	growth (MDA-MB-231 breast)	growth (RXF 393 renal)	growth (SF-268 CNS)	growth (SF-295 CNS)	growth (SF-539 CNS)	growth (UACC-257 melanoma)	growth (M14 melanoma)
CC(=O)OC[C@@]1(C)C2CC[C@]3(C)C(CC=C4C5CC(C)(C)CC[C@]5(C(=O)Nc5cccc(C)c5)CC[C@]43C)[C@@]2(C)C[C@@H](OC(C)=O)[C@@H]1OC(C)=O (stereo not given in full)	48.3%	21.5%	61.3%	67.7%	85.4%	56.2%	27.4%	42%	24.7%	49.8%
O=C(CN1C(=O)/C(=C/c2ccccc2F)SC1=S)N1CCOCC1	56.3%	19.2%	51.8%	92%	71.8%	99.1%	108%	82.3%	89.6%	79.4%
COc1cc(/C=C2\C(=N)N=C(SCc3nc4ccccc4[nH]3)NC2=O)ccc1O	108%	103%	91.1%	86.4%	113%	111%	101%	99.2%	105%	95.4%
CC(C)CSc1nc(NCCc2c[nH]c3ccccc23)c(C#N)c(-c2ccccc2)n1	66.8%	20.5%	91.8%	38.3%	32.5%	67.4%	68.7%	62.5%	97.4%	74.5%
CN(C)c1ccnc(CNCCSC2(c3ccccc3)c3ccccc3C=Cc3ccccc32)c1	-26.1% (active)	-27.1% (active)	-93.4% (active)	-49.5% (active)	-36.6% (active)	-30.7% (active)	-70.5% (active)	-96.5% (active)	-66.3% (active)	-80.8% (active)
Cc1ccccc1[C@H]1C(C(=O)c2ccc(Cl)cc2)C2(N[C@@H]1c1ccccc1)C(=O)Nc1ccc(Br)cc12 (stereo not given in full)	15%	1.41% (active)	45.1%	-19.8% (active)	-29% (active)	31%	19.3%	36.9%	37.3%	1.39% (active)
Clc1cccc(N/N=C/c2c[nH]c3ccc(Br)cc23)n1	64.1%	-26% (active)	39%	-67.7% (active)	31.6%	40.8%	-9.75% (active)	-1.26% (active)	57.6%	15.2%
CN(C)CCn1c2ccccc2c2nc3cc4ccccc4cc3nc21	-30% (active)	2.68% (active)	-87.3% (active)	9% (active)	-42.9% (active)	46.2%	-67.6% (active)	-72.2% (active)	18.1%	-63.3% (active)
Cc1ccc(S(=O)(=O)c2nc(S(=O)(=O)c3ccc(C)cc3)c(Cl)s2)cc1	-22.5% (active)	5.15% (active)	-90.4% (active)	-54.5% (active)	-76.9% (active)	108%	94%	-62% (active)	67.2%	23.7%
O=c1[nH]c2ccc(Cl)cc2cc1CSc1nccc(-c2ccc(Cl)cc2)n1	78.9%	64.7%	51%	45.7%	35.3%	54.3%	16.8%	3.24% (active)	60.9%	71.1%
CC(=O)Nc1ccc(-n2cnc3ccc(-c4ccc(O)cc4)cc32)cc1	44.7%	56.6%	50.3%	70.4%	10.9%	36.3%	56%	34.2%	67.3%	48.7%
N=C1N=C(SCc2nc3ccccc3[nH]2)NC(=O)/C1=C/c1ccc(Cl)cc1	110%	110%	96.4%	92.8%	113%	112%	103%	102%	106%	108%
COc1cc(C2CC(c3ccc(S(=O)(=O)NCCNc4nc(Nc5ccc(F)cc5)nc(N(C)C)n4)cc3)=Nc3c(N)nc(N)nc3N2)cc(OC)c1OC (stereo not given)	103%	47.2%	84.4%	43.7%	74%	82.8%	94%	86%	97.9%	101%
Cn1cc(-c2cc(N)n3nc(-c4cn(C)c5ncccc45)cc3n2)c2cccnc21	83.2%	5.55% (active)	97.3%	-22.4% (active)	58.8%	92.7%	62.6%	84.2%	100%	93.1%
COc1ccc2c(c1)C(=N/N=C(\C)c1ccc(OC)c(S(N)(=O)=O)c1)C(=O)N2	105%	103%	93.7%	75.1%	80.4%	97.5%	86.4%	86.8%	96.7%	92.4%
CCOC(=O)/C=C/c1cccc2c1C(=O)NC(C)(c1cc3cc(Br)ccc3oc1=O)N2 (stereo not given)	49.6%	24.1%	71%	56%	35.6%	49.8%	36.7%	73.9%	64.6%	42.4%
COc1cc(/C=C/C(=O)c2ccccc2)ccc1Oc1nc(Nc2ccc(F)cc2)nc(N(C)C)n1	53.7%	6.43% (active)	41.5%	-4.47% (active)	39.4%	42.3%	26.5%	-8.58% (active)	21.9%	38.7%
O=C(C1=CNC(=S)NC1c1ccc(O)cc1)c1cc2ccccc2oc1=O (stereo not given)	110%	90.9%	108%	105%	109%	97.5%	98.8%	91.9%	107%	96.4%
CN(C)c1nc(NCCNS(=O)(=O)c2ccc(C(=O)/C=C/c3ccc(Cl)cc3)cc2)nc(Nc2ccc(F)cc2)n1	-23.1% (active)	1.01% (active)	-46.6% (active)	-61.4% (active)	-81.3% (active)	3.35% (active)	-26.6% (active)	-98% (active)	-4.45% (active)	-65.8% (active)
OCNc1ccc(-n2cnc3cc(-c4ccc(O)cc4)ccc32)cc1C(F)(F)F	28.6%	17.2%	26.6%	38.6%	47.5%	24.7%	4.48% (active)	23.5%	58.4%	11.9%
CC(/C=C1\SC(=S)N(CCCC(=O)NC(CC(C)C)C(=O)O)C1=O)=C\c1ccccc1 (stereo not given)	98.7%	82.8%	104%	99.8%	96.2%	100%	97.4%	96%	104%	78.6%
Cc1cc(=O)oc2cc(OCCOc3ccc(/C=C/C(=O)Nc4ccccc4N)cc3)ccc12	35.9%	21.1%	48.6%	-16.1% (active)	31%	27.9%	30.6%	18.9%	30.3%	54.2%
O=C(NN1C(=O)/C(=C/C=C/c2ccc([N+](=O)[O-])o2)SC1=S)c1cccc(O)c1	-99.2% (active)	6.17% (active)	-99.2% (active)	-98.4% (active)	-89.6% (active)	-91.3% (active)	-40.1% (active)	-100% (active)	-85.2% (active)	-89% (active)
CCN(CC)c1ccc(/C=N/Nc2nc(-c3ccc(C)cc3)cs2)c(O)c1	97.6%	62.1%	105%	99.6%	87.1%	105%	93.6%	106%	95.2%	99.7%
COc1c(F)ccc(C(=O)Nc2ccc3nc(NC(=O)C4CCCN(S(=O)(=O)c5ccc(C(F)(F)F)cc5)C4)sc3c2)c1F (stereo not given)	88%	64.6%	89%	81.3%	9.04% (active)	68%	74.7%	68.4%	86.3%	79.3%
CC1(C)CC[C@]2(C(=O)O)CC[C@]3(C)C(=CCC4[C@@]5(C)C[C@@H](O)[C@@H]6OC(c7ccccc7Br)OC[C@@]6(C)C5CC[C@]43C)C2C1 (stereo not given in full)	20%	11.6%	44%	32.4%	22.7%	24.2%	10.6%	26.8%	18.2%	31.8%
